Measurements: PubChem BioAssay AID1159580 (chemical genetic matrix, 2015)
“And” between values parts separate entries of the source, which are not always exact repeats. Equal values may be shown once. Screen size: about 5,500 compounds; about 2,000 (36%) were called active. Roughly 18% stayed inconclusive and do not appear here. No stated cut-off is given here; in the data, active means normalized growth mostly below about 0.91 (no sharp cut-off); inconclusive means no clear call, values can overlap the other calls; inactive means mostly above about 0.92. The list shows a part of the results.

Assay: chemical genetic growth profiling, strain panel (AID 1159580);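 further: tested at 20 µM; growth read once vehicle control cultures reached saturation at 30 °C; 1 = growth at the plate median or of vehicle wells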
Conditions: S. cerevisiae deletion strains, growth OD

Measured: normalized growth

C=CCc1ccccc1OCC(O)CNC(C)C (stereo not given)
inactive: locus YAL013W, strain DEP1, stronger effect = lower value 1 and 0.978 | locus YAL021C, strain ccr4, stronger effect = lower value 1 | locus YAL026C, strain drs2, stronger effect = lower value 1 | locus YAL030W, strain snc1, stronger effect = lower value 0.995 | locus YAL040C, strain CLN3, stronger effect = lower value 0.974 | locus YBL061C, strain skt5, stronger effect = lower value 1 | locus YBR009C, strain hhf1, stronger effect = lower value 0.971 | locus YBR021W, strain FUR4, stronger effect = lower value 0.998 | locus YBR023C, strain chs3, stronger effect = lower value 1 | locus YBR171W, strain sec66, stronger effect = lower value 0.99 | locus YBR229C, strain ROT2, stronger effect = lower value 1 | locus YBR231C, strain swc5, stronger effect = lower value 0.987 | locus YBR279W, strain paf1, stronger effect = lower value 1 | locus YCL011C, strain gbp2, stronger effect = lower value 0.998 | locus YCL016C, strain dcc1, stronger effect = lower value 0.993 | locus YCL029C, strain bik1, stronger effect = lower value 1.02 | locus YCL061C, strain MRC1 (second series), stronger effect = lower value 1 | locus YCL061C, strain MRC1, stronger effect = lower value 0.999 | locus YCL069W, strain vba3, stronger effect = lower value 0.994 | locus YCR088W, strain abp1, stronger effect = lower value 0.992 | locus YDL005C, strain med2, stronger effect = lower value 0.995 | locus YDL035C, strain GPR1, stronger effect = lower value 0.991 | locus YDL040C, strain nat1, stronger effect = lower value 0.995 | locus YDL074C, strain BRE1, stronger effect = lower value 1.01 | locus YDL101C, strain DUN1, stronger effect = lower value 1.01 | locus YDL134C, strain PPH21, stronger effect = lower value 1.01 | locus YDL185W, strain tfp1, stronger effect = lower value 1 | locus YDL192W, strain arf1, stronger effect = lower value 1.02 | locus YDR001C, strain nth1, stronger effect = lower value 1 | locus YDR069C, strain doa4, stronger effect = lower value 0.979 | locus YDR101C, strain arx1, stronger effect = lower value 1.01 | locus YDR137W, strain rgp1, stronger effect = lower value 0.998 | locus YDR150W, strain NUM1, stronger effect = lower value 1 and 1.02 | locus YDR159W, strain sac3, stronger effect = lower value 0.993 | locus YDR162C, strain NBP2, stronger effect = lower value 1 | locus YDR195W, strain ref2 0.913 | locus YDR297W, strain sur2, stronger effect = lower value 1 | locus YDR318W, strain mcm21, stronger effect = lower value 1.01 | locus YDR334W, strain swr1, stronger effect = lower value 0.997 | locus YDR335W, strain msn5, stronger effect = lower value 1 | locus YDR363W, strain ESC2, stronger effect = lower value 0.973 | locus YDR388W, stronger effect = lower value 1 | locus YDR392W, strain spt3, stronger effect = lower value 0.86 | locus YDR502C, strain sam2, stronger effect = lower value 1.01 | locus YEL003W, strain gim4, stronger effect = lower value 0.992 | locus YEL037C, strain rad23, stronger effect = lower value 0.997 | locus YEL061C, strain CIN8 (second series), stronger effect = lower value 1 | locus YEL061C, strain CIN8, stronger effect = lower value 1 | locus YER002W, strain NOP16, stronger effect = lower value 0.975 | locus YER015W, strain faa2, stronger effect = lower value 0.995 | locus YER016W, strain bim1, stronger effect = lower value 0.985 | locus YER110C, stronger effect = lower value 1.02 | locus YER111C, strain swi4, stronger effect = lower value 0.986 | locus YER155C, strain BEM2 (second series), stronger effect = lower value 0.968 | locus YER155C, strain BEM2, stronger effect = lower value 0.999 | locus YER167W, strain BCK2, stronger effect = lower value 1 | locus YFR010W, strain ubp6, stronger effect = lower value 1 | locus YGL078C, strain dbp3, stronger effect = lower value 1.01 | locus YGL086W, strain mad1, stronger effect = lower value 1 | locus YGL167C, strain pmr1, stronger effect = lower value 0.998 | locus YGL173C, strain kem1, stronger effect = lower value 0.997 | locus YGL227W, strain vid30, stronger effect = lower value 0.987 | locus YGL240W, strain doc1, stronger effect = lower value 0.983 | locus YGL248W, strain PDE1, stronger effect = lower value 0.998 | locus YGL253W, strain hxk2, stronger effect = lower value 1 | locus YGR078C, strain PAC10, stronger effect = lower value 1.01 | locus YGR135W, strain pre9, stronger effect = lower value 1.02 | locus YGR229C, strain SMI1, stronger effect = lower value 0.974 | locus YGR252W, strain gcn5, stronger effect = lower value 0.98 | locus YHR013C, strain ard1, stronger effect = lower value 0.943 | locus YHR027C, strain rpn1, stronger effect = lower value 1 | locus YHR030C, strain SLT2, stronger effect = lower value 1 and 0.989 | locus YHR079C, strain IRE1 (second series), stronger effect = lower value 1.01 | locus YHR079C, strain IRE1, stronger effect = lower value 0.972 | locus YHR094C, strain hxt1, stronger effect = lower value 1 | locus YHR129C, strain ARP1, stronger effect = lower value 1.01 | locus YHR142W, strain chs7, stronger effect = lower value 1.01 | locus YHR200W, strain rpn10, stronger effect = lower value 1 | locus YIL066C, strain RNR3, stronger effect = lower value 1.01 | locus YIL073C, strain SPO22, stronger effect = lower value 1.06 | locus YIL125W, strain kgd1, stronger effect = lower value 1.01 | locus YIR030C, strain dcg1, stronger effect = lower value 1.02 | locus YJL092W, strain hpr5, stronger effect = lower value 1 | locus YJL095W, strain BCK1 (second series), stronger effect = lower value 0.995 | locus YJL095W, strain BCK1, stronger effect = lower value 1.02 and 0.978 | locus YJL115W, strain asf1, stronger effect = lower value 1 | locus YJL129C, strain trk1, stronger effect = lower value 0.998 | locus YJL134W, strain LCB3, stronger effect = lower value 0.997 | locus YJL154C, strain vps35, stronger effect = lower value 0.99 | locus YJL164C, strain tpk1, stronger effect = lower value 1.01 | locus YJL166W, strain qcr8, stronger effect = lower value 1 | locus YJL168C, strain set2, stronger effect = lower value 1.01 | locus YJL187C, strain SWE1 (second series), stronger effect = lower value 1.02 | locus YJL187C, strain SWE1, stronger effect = lower value 1.01 | locus YJR043C, strain POL32, stronger effect = lower value 1
